From PubChem BioAssay (Tox21)
Values without a mark were called inactive. Inconclusive results are not listed. Where a call stands in place of a potency, no number is given. Calls of active or inactive are those of the source. Unless noted, calls follow the shape of the dose curve; as a rule, active = well fitted curve in the direction sought with a large enough effect in the repeat runs; inconclusive = weak or mixed curves; inactive = no such curve, though single readings can be large; an effect the other way counts as inactive or inconclusive.

Legend:
[1] = qHTS RealTime-Glo MT Cell Viability Assay in HEK293 cells - 0 hour (AID 1224880); also: top concentration of the series differs between compounds; nearly all actives have a fitted effect of over 45% in size
Procedure, shortened: (§1)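 Viable HEK293 cells reduce a cell-permeant prosubstrate; the product diffuses out and is consumed by NanoLuc in the medium to give light. Compounds went in after a 5 h incubation and plates were read over the treatment course.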

[2] = A CellTox Green Cytotoxicity Assay to monitor cytotoxicity in HEK293 cells - 32 hour (AID 1224881); also: nearly all actives have a fitted effect of over 40% in size
Procedure, shortened: (§2)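 Fluorescence intensity, read at 0, 8, 16, 24, 32 and 40 h of compound treatment, reflected dye binding to DNA of dead HEK293 cells; compounds (23 nL, DMSO) were added 5 h after plating cells with reagent.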

[3] = A CellTox Green Cytotoxicity Assay to monitor cytotoxicity in HepG2 cells - 0 hour (AID 1224882); also: nearly all actives have a fitted effect of over 35% in size
Procedure, shortened: (§3)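 Using 1536-well format, dye-containing HepG2 suspension was seeded, allowed 5 h at 37 C/5% CO2, dosed by pintool with compounds, positive and negative controls, and imaged for fluorescence across 40 h.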

[4] = A CellTox Green Cytotoxicity Assay to monitor cytotoxicity in HepG2 cells - 32 hour (AID 1224883); also: nearly all actives have a fitted effect of over 50% in size
Procedure, shortened: as §3

[5] = qHTS RealTime-Glo MT Cell Viability Assay in HepG2 cells - 16 hour (AID 1224885); also: nearly all actives have a fitted effect of over 50% in size
Procedure, shortened: (§4)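 Cell number in HepG2 cultures estimated from NanoLuc luminescence generated by metabolic reduction of a prosubstrate by living cells. The homogeneous, nonlytic format allowed repeated reads at 0, 8, 16, 24, 32 and 40 h of compound exposure.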

[6] = qHTS RealTime-Glo MT Cell Viability Assay in HEK293 cells - 24 hour (AID 1224886); also: nearly all actives have a fitted effect of over 50% in size; also: potency is read from the fitted curve at half-maximal effect
Procedure, shortened: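 Homogeneous bioluminescent viability format in HEK293 cells (600 cells/well). Following 5 h at 37 C/5% CO2, 23 nL compound was pintooled; the signal was measured repeatedly during 40 h incubation.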

[7] = qHTS RealTime-Glo MT Cell Viability Assay in HEK293 cells - 8 hour (AID 1224887); also: nearly all actives have a fitted effect of over 50% in size; also: potency is read from the fitted curve at half-maximal effect
Procedure, shortened: as §1

[8] = A CellTox Green Cytotoxicity Assay to monitor cytotoxicity in HEK293 cells - 16 hour (AID 1224888); also: nearly all actives have a fitted effect of over 35% in size
Procedure, shortened: as §2

[9] = A CellTox Green Cytotoxicity Assay to monitor cytotoxicity in HepG2 cells - 8 hour (AID 1224890); also: nearly all actives have a fitted effect of over 45% in size
Procedure, shortened: as §3

[10] = qHTS assay to identify small molecule antagonists of the androgen receptor (AR) signaling pathway using the MDA cell line in the presence of 0.5 nM R1881 - cell viability counter screen (AID 1259242); also: nearly all actives have a fitted effect of over 45% in size; also: potency is read from the fitted curve at half-maximal effect
Procedure, shortened: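 Viability of MDA-kb2 cells was multiplexed with the luciferase AR readout; after 16 hr with compounds and R1881 at 0.5 nM final, CellTiter-Fluor fluorescence was recorded.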

[11] = qHTS assay to identify small molecule phospholipidosis (PLD) inducers (AID 1259344; active = well fitted curve in the direction sought with a large enough effect; an effect the other way counts as inactive or inconclusive)
Procedure, shortened: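 HepG2 cells, 900/well, treated with compound plus LipidTOX Red for 24 h at 37 C; amiodarone positive and DMSO negative controls. Fixed with paraformaldehyde/Hoechst, then high-content imaging scored LipidTOX pit count and integrated intensity per well and per cell.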

[12] = qHTS assay to identify small molecule HDAC inhibitors (AID 1259364); also: potency is read from the fitted curve at half-maximal effect;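 also: wild-type HCT-116 cells with endogenous class I/II HDAC activity; nearly all actives have a fitted effect of over 45% in size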
Procedure, shortened: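 Read-out: luminescence of HDAC-Glo I/II reagent, 30 min RT, reflecting class I/II deacetylase activity in whole HCT-116 cells pre-exposed 2 h to DMSO-dissolved compounds.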

[13] = qHTS assay to identify small molecule HDAC inhibitors - cell viability counter screen (AID 1259365)
Procedure, shortened: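 Counter screen in wild-type HCT-116 cells: compounds dissolved in DMSO are pin-transferred onto overnight-plated cells and left 2hr at 37C. ATP-based CellTiter-Glo luminescence then measures viable cells.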

[14] = qHTS assay to identify small molecule agonists of the sonic hedgehog signaling (Shh) pathway - cell viability counter screen (AID 1259366); also: nearly all actives have a fitted effect of over 50% in size; also: potency is read from the fitted curve at half-maximal effect
Procedure, shortened: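 Cells are plated at 2,000 per well and left 4hr at 37C, 5% CO2 before compound addition. After 23hr of treatment, CellTiter-Fluor reagent is added for 1hr at 37C and fluorescence is measured.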

[15] = qHTS assay to identify small molecule antagonists of the sonic hedgehog signaling (Shh) pathway - cell viability counter screen (AID 1259367); also: nearly all actives have a fitted effect of over 55% in size; also: potency is read from the fitted curve at half-maximal effect
Procedure, shortened: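 NIH/3T3-derived Gli1-Luc reporter cells, 2,000/well, plated 4 hr before compound addition, then stimulated with conditioned medium for 24 hr at 37C. Viability measured in the same wells by CellTiter-Fluor fluorescence, reagent added at 23 hr for 1 hr.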

[16] = qHTS RealTime-Glo MT Cell Viability Assay in HepG2 cells - 0 hour (AID 1224889); also: nearly all actives have a fitted effect of over 50% in size
Procedure, shortened: as §4

[17] = qHTS assay to identify small molecule antagonists of the estrogen receptor alpha (ER-alpha) signaling pathway using the BG1 cell line in the presence of 0.1 nM 17-beta-estradiol - cell viability counter screen (AID 1259241); also: nearly all actives have a fitted effect of over 40% in size
Procedure, shortened: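 Cells were plated and left 24 hr, compounds in DMSO were pinned in, 17beta-estradiol was added to 0.1 nM final, and after 22 hr CellTiter-Fluor reagent was added for 30 min before fluorescence was read.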

[18] = molecular target: Estrogen receptor (Homo sapiens) (UniProt P03372); assay: qHTS assay to identify small molecule antagonists of the estrogen receptor alpha (ER-alpha) signaling pathway using the BG1 cell line in the presence of 0.1 nM 17-beta-estradiol (AID 1259244); also: nearly all actives have a fitted effect of over 50% in size
Estrogen receptor (Homo sapiens), sequence (P03372 whole entry, looked up): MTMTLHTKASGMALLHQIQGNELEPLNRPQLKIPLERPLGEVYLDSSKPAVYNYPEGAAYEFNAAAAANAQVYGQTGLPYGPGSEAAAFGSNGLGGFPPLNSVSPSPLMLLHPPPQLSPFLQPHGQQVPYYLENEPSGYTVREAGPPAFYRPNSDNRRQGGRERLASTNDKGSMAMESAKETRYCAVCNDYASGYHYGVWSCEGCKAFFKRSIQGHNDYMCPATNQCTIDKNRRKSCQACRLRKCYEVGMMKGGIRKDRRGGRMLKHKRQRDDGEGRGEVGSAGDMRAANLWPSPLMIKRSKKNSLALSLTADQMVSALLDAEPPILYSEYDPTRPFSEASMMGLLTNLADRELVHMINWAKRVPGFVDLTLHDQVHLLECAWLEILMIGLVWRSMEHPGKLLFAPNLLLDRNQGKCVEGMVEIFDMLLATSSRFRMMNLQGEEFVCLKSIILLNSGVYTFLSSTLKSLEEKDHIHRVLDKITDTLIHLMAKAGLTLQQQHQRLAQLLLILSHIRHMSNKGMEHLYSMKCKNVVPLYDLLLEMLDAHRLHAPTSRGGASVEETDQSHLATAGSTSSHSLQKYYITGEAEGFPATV
Procedure, shortened: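 Estradiol at 0.1 nM (final) stimulates the endogenous ER-alpha of VM7Luc4E2 cells carrying an ERE-driven luciferase; compounds are co-incubated 22 h at 37C and luciferase output quantified by luminescence.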

[19] = A CellTox Green Cytotoxicity Assay to monitor cytotoxicity in HEK293 cells - 8 hour (AID 1224884); also: nearly all actives have a fitted effect of over 35% in size
Procedure, shortened: as §2

[20] = molecular target: Androgen receptor (Homo sapiens) (UniProt P10275); assay: qHTS assay to identify small molecule antagonists of the androgen receptor (AR) signaling pathway using the MDA cell line in the presence of 0.5 nM R1881 (AID 1259243); also: nearly all actives have a fitted effect of over 50% in size
Androgen receptor (Homo sapiens), sequence (P10275 whole entry, looked up): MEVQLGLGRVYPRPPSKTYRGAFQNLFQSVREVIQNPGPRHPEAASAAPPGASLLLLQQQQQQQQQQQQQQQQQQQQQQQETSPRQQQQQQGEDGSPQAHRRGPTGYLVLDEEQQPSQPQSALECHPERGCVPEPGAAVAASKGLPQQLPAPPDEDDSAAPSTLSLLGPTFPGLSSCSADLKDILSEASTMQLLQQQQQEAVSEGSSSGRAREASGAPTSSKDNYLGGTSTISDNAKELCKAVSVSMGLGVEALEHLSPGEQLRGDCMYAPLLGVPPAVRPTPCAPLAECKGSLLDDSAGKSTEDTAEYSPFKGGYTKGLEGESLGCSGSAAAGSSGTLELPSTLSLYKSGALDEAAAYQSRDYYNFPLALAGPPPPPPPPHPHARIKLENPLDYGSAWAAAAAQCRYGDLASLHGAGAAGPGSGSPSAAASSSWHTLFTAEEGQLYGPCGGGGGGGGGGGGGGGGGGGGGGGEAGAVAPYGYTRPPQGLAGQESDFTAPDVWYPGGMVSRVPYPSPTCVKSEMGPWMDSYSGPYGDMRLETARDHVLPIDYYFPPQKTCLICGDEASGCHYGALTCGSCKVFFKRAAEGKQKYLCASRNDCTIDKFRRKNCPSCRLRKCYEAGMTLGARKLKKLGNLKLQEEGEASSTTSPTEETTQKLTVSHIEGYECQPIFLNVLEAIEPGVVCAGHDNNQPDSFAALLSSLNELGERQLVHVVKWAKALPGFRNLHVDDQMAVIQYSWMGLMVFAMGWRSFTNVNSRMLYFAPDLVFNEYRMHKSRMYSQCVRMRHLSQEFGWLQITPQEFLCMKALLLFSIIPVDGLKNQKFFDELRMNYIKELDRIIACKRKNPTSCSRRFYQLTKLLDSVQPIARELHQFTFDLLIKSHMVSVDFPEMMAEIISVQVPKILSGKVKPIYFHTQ
Procedure, shortened: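 Reporter cells cultured without CO2 receive test chemicals, then 0.5 nM R1881 final; after 16 hr at 37C, ONE-Glo is added and light output recorded.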

SMILES | Potency [1] | Potency [2] | Potency [3] | Potency [4] | Potency [5] | Potency [6] | Potency [7] | Potency [8] | Potency [9] | Potency [10] | Potency [11] | Potency [12] | Potency [13] | Potency [14] | Potency [15] | Potency [16] | Potency [17] | Potency [18] | Potency [19] | Potency [20]
CC1(C)[C@@H](OC(=O)CCC(=O)O)CC[C@]2(C)[C@H]3C(=O)C=C4[C@@H]5C[C@@](C)(C(=O)O)CC[C@]5(C)CC[C@@]4(C)[C@]3(C)CC[C@@H]12 | inactive | inactive | inactive | inactive | inactive | inactive | inactive | inactive | inactive | inactive | inactive | inactive | inactive | inactive | inactive | – | – | – | – | –
NNC(=O)CP(=O)(c1ccccc1)c1ccccc1 | inactive | inactive | inactive | inactive | inactive | inactive | inactive | inactive | inactive | inactive | inactive | inactive | inactive | inactive | inactive | inactive | inactive | – | – | –
CC(=O)Oc1ccc([N+](=O)[O-])cc1CCl | inactive | inactive | inactive | inactive | inactive | 4.36 µM (active) | – | inactive | inactive | 30.6 µM (active) | – | inactive | inactive | 27.3 µM (active) | 27.3 µM (active) | inactive | – | inactive | – | –
CCCCCCCCOc1ccc(C(=O)O)cc1 | inactive | inactive | inactive | inactive | inactive | inactive | inactive | inactive | inactive | inactive | – | – | inactive | inactive | inactive | inactive | inactive | – | – | –
O=C(/C=C/c1ccccc1)OCCc1ccccc1 | inactive | inactive | inactive | inactive | – | inactive | inactive | – | inactive | inactive | – | 30.6 µM (active) | inactive | inactive | inactive | inactive | inactive | inactive | inactive | –
Cc1ccc(C(C)(C)O)cc1 | inactive | inactive | inactive | inactive | – | inactive | inactive | inactive | inactive | inactive | – | – | inactive | inactive | inactive | – | inactive | inactive | inactive | –
C[C@H]1c2cccc(O)c2C(O)=C2C(=O)[C@]3(O)C(O)=C(C(N)=O)C(=O)[C@@H](N(C)C)[C@@H]3[C@@H](O)[C@@H]21 | inactive | inactive | inactive | inactive | inactive | inactive | inactive | inactive | inactive | inactive | inactive | inactive | inactive | – | – | inactive | inactive | inactive | – | inactive
O=C(CCCN1CC=C(n2c(=O)[nH]c3ccccc32)CC1)c1ccc(F)cc1 | inactive | inactive | inactive | inactive | inactive | 10.7 µM (active) | 16.9 µM (active) | inactive | inactive | inactive | inactive | – | inactive | inactive | inactive | – | inactive | – | – | –
